Data taken from PubChem BioAssay (NCATS).
Inconclusive results are not listed. Calls of active or inactive are those of the source. Unless noted, calls follow the shape of the dose curve; as a rule, active = well fitted curve in the direction sought with a large enough effect; inconclusive = small, poorly fitted or top-dose-only effect, or another doubt; inactive = no such curve, though single readings can be large; an effect the other way counts as inactive or inconclusive.

Key:
[1] = Cell Viability - BJ (AID 421; calls by dose curve;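 also: potency is read from the fitted curve at half-maximal effect; cells exposed to compound for 40 hours at 37 °C before readout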); conditions: BJ fibroblast viability, qHTS
Summary of the method: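 Luminescent ATP signal (CellTiter-Glo, 20 min at room temperature) served as the read-out of viable BJ cells after 40 hours of compound treatment. Responses were scaled between DMSO and 100 uM tamoxifen, and AC50 values were obtained by Hill modeling.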

[2] = Cell Viability - Jurkat (AID 426;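 active = dose-dependent loss of cell ATP signal giving a full or clear fitted curve, ranked by lower potency value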; also: potency is read from the fitted curve at half-maximal effect); conditions: qHTS
Summary of the method: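 Jurkat (clone E6-1, human T-cell leukemia) cells, 5000/well in complete medium, were exposed to compound for 40 hr at 37 °C. Viability was read as intracellular ATP by CellTiter-Glo luminescence; AC50 came from Hill fits of concentration-response data.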

[3] = Cell Viability - Hek293 (AID 427;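 active = compounds whose dose-response curve shows a full or clear partial loss of cell viability, called from curve shape rather than a numeric limit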;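 also: potency is read from the fitted curve at half-maximal effect; cells exposed to compound for 40 hours at 37 °C before reading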); conditions: qHTS
Summary of the method: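 Luminescent ATP read-out (CellTiter-Glo, 20 min RT) after 40 hr compound exposure at 37 °C in complete medium. Signal normalized to DMSO (basal) and 100 uM tamoxifen (100% inhibition); concentration-response fitted with the standard Hill equation to give AC50.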

[4] = Cell Viability - MRC5 (AID 434; calls by dose curve;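 also: potency is read from the fitted curve at half-maximal effect; potency reflects cytotoxicity seen as loss of intracellular ATP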); conditions: MRC5 lung fibroblast viability, qHTS
Summary of the method: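 qHTS cytotoxicity in human lung fibroblast MRC5 cells; 40 hr treatment, 37 °C; cellular ATP by luciferase luminescence; DMSO = 0%, 100 uM tamoxifen = 100% inhibition; Hill-fit AC50.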

[5] = Cell Viability - Mesenchymal (AID 546); conditions: mesenchymal cells viability, qHTS; series mostly up to 91.7 µM;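 also: cells exposed to compound for 40 hours before reading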
Summary of the method: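 AC50 values reflect the drop in intracellular ATP in a human kidney mesenchymal line derived from normal glomeruli. Treatment lasts 40 hr at 37 °C in complete medium, and the signal comes from CellTiter-Glo luminescence.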

[6] = Cellular Toxicity (caspase-3) SHSY5Y (AID 657); conditions: SH-SY5Y caspase-3 activation, DMSO zero, 10 µM staurosporine = 100%; series mostly up to 91.7 µM
Summary of the method: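 SH-SY5Y human neuroblastoma cells, 1500/well, exposed to compound for 16 hours at 37 °C in complete medium. Caspase-3/7 activity read by Caspase-Glo luminescence after 1 hr at room temperature, normalized to DMSO and 10 uM staurosporine; AC50 from Hill fit.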

[7] = Cellular Toxicity (caspase-3) MRC-5 (AID 659); conditions: MRC-5 cells, luminescence, normalized: DMSO 0%, 10 µM staurosporine 100%; series mostly up to 91.7 µM
Summary of the method: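 Concentration-dependent caspase 3/7 activation is measured in human normal lung fibroblasts (MRC-5) following 16-hour treatment. AC50 values come from standard Hill-equation modeling of luminescence normalized to DMSO and 10 uM staurosporine.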

[8] = Cellular Toxicity (caspase-3) Mesangial (AID 660); conditions: mesangial cells, normalized: DMSO 0%, 100 µM tamoxifen 100%; series mostly up to 91.7 µM;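 also: cells exposed to compound for 16 h before the caspase read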
Summary of the method: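 Human renal glomerular mesangial cells (1000/well) were treated with compounds for 16 h at 37 °C in complete medium, then caspase 3/7 activity was read by Caspase-Glo luminescence. Data were normalized to DMSO and 100 uM tamoxifen; AC50 from Hill fits.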

[9] = Cellular Toxicity (caspase-3) SK-N-SH (AID 661); conditions: SK-N-SH caspase-3 activation, qHTS; series mostly up to 91.7 µM
Summary of the method: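 SK-N-SH human neuroblastoma cells (1500/well) were treated with compounds for 16 hr at 37 °C in complete medium; caspase 3/7 activity was read by Caspase-Glo luminescence. AC50 came from Hill fits of data normalized to DMSO and 10 uM staurosporine.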

[10] = Cellular Toxicity (caspase-3) Hek293 (AID 664); conditions: HEK293 caspase-3 activation, DMSO = 0%, 100 µM tamoxifen = 100%; at 92.2 µM (top of the series);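 also: cells exposed to compound for 16 h at 37 °C before readout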
Summary of the method: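 HEK293 cells were exposed to compounds in complete medium for 16 hr at 37 °C, then caspase-3/7 activity was read by Caspase-Glo 3/7 luminescence after 20 min at room temperature. Data normalized to DMSO and 100 uM tamoxifen; AC50 from Hill fits.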

[11] = Cellular Toxicity (caspase-3) N2a (AID 665); conditions: N2a cells, luminescence, normalized: DMSO 0%, 10 µM staurosporine 100%; series mostly up to 92.2 µM;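 also: compound exposure lasted 16 h at 37 °C before readout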
Summary of the method: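 Mouse N2a neuroblastoma cells (1500/well) were treated with compounds for 16 h at 37 °C, then caspase-3/7 activity was read by Caspase-Glo luminescence after 1 h at room temperature. Data were normalized to DMSO and 10 uM staurosporine; AC50 from Hill fits.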

[12] = Cell Viability - LYMP1-002 - Assay at 16 hr (AID 948); conditions: LYMP1-002 lymphoblastoid cell viability; series mostly up to 92.2 µM;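 also: 0% = DMSO alone and full effect = 92 µM tetraoctylammonium bromide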
Summary of the method: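 LYMP1-002 human lymphoblastoid cells, 2500/well, were treated with compounds for 16 hr at 37 C in complete medium. Viability was read as intracellular ATP by CellTiter-Glo luminescence, and AC50 was derived from a Hill fit to concentration-response data.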

[13] = MultiTox-Fluor Cytotoxicity Assay - LYMP1-003 - Dead Cells (AID 961); conditions: LYMP1-003 lymphoblastoid cells, dead-cell protease fluorescence; series mostly up to 92.2 µM;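 also: 0% = DMSO and 100% = tetraoctylammonium bromide; nearly all actives have a fitted effect of over 70% in size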
Summary of the method: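 Human lymphoblastoid LYMP1-003 cells (2500/well) were treated with compounds for 16 hr at 37 C in complete medium. Dead-cell protease release was read by bis-AAF-R110 fluorescence (Ex/Em 485/520). AC50 came from Hill fits, normalized to DMSO and 15 uM tetraoctylammonium bromide.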

[14] = MultiTox-Fluor Cytotoxicity Assay - LYMP1-003 - Live Cells (AID 962); conditions: LYMP1-003 lymphoblastoid cells, MultiTox-Fluor live-cell protease fluorescence; series mostly up to 92.2 µM;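 also: 0% = DMSO only and full loss = 92 µM tetraoctylammonium bromide; cytotoxic hits lower the live-cell protease signal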
Summary of the method: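 LYMP1-003 human lymphoblastoid cells (2500/well) in complete medium were preincubated 5 hr at 37 C, then exposed to compounds for 16 hr at 37 C. Live-cell protease cleavage of GF-AFC read by fluorescence (Ex/Em 405/510); AC50 from Hill fits.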

[15] = Cell Viability - LYMP1-003 - Assay at 24 hr (AID 963); conditions: LYMP1-003 lymphoblastoid cell viability; series mostly up to 92.2 µM;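 also: plate controls were DMSO only for no effect and tetraoctylammonium bromide positive control for full effect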
Summary of the method: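 Human lymphoblastoid LYMP1-003 cells (2500/well) were rested 5 hr at 37 C, then exposed to compounds in complete medium for 24 hr at 37 C. Cellular ATP was quantified by CellTiter-Glo luminescence, and AC50 values came from Hill fits of concentration-response data.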

[16] = Cell Viability - LYMP2-008 (AID 980); conditions: LYMP2-008 lymphoblastoid cell viability, qHTS; series mostly up to 92.2 µM; also: % is scaled to controls: 0 for no effect and ±100 for the full control effect; nearly all actives have a fitted effect of over 60% in size
Summary of the method: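 Human lymphoblastoid cells (2500/well) were plated, held 5 hr at 37 C, then exposed to compounds for 24 hr at 37 C in complete medium. Intracellular ATP was read by CellTiter-Glo luminescence; AC50 from Hill-fitted concentration-response.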

[17] = qHTS Assay for Identification of Small Molecule Inducers of Hypoxia Response (AID 2120; active = well fitted curve in the direction sought with a large enough effect in the signal ratio, with a control signal flat, not every such curve was filed as active; the % refers to the signal ratio; also: 0% is about no effect); conditions: hypoxia response reporter cells, beta-lactamase ratio readout; series mostly up to 104 µM
Summary of the method: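 HRE-beta-lactamase reporter in CellSensor HRE-bla ME-180 cells, 2500 cells/well in Opti-MEM with 0.5% dialyzed FBS; compounds tested as titration series, 17 h at 37 degrees C. CCF4 substrate 2.5 h at room temperature; AC50 from 460/530 nm ratio.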

[18] = molecular target: Peroxisome proliferator-activated receptor alpha (Homo sapiens) (UniProt Q07869); test: qHTS assay for small molecule agonists of the peroxisome proliferator-activated receptor alpha (PPARalpha) signaling pathway (AID 651778); conditions: PathHunter PPARalpha complementation, chemiluminescence, 6 h; active compounds read high; also: % of control where 0% means no effect
Summary of the method: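 Chemiluminescence from complemented enzyme reported PPARalpha activation in cells after 6 hr of compound treatment at 37 C. The detection reagent was incubated for 60 min at room temperature, and compounds were scored as agonists.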

[19] = qHTS assay for small molecule agonists of the antioxidant response element (ARE) signaling pathway measured by Nrf2-dependant transcriptional activity - cell viability counter screen (AID 720653; active = well fitted curve in the direction sought with a large enough effect in the repeat runs; an effect the other way counts as inactive or inconclusive; also: % is scaled to controls: 0 for no effect and ±100 for the full control effect); conditions: ARE-bla HepG2 viability, CellTiter-Glo ATP luminescence, 16 h; active compounds read low
Summary of the method: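 Cytotoxicity counter screen: intracellular ATP quantified by CellTiter-Glo luminescence in the same ARE-bla HepG2 plates, after 16 h compound exposure and a 2 h beta-lactamase substrate step.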

[20] = qHTS assay for cell viability of the p53RE-bla HCT-116 cell line (AID 743292); conditions: p53RE-bla HCT-116 viability, ATP luminescence, 16 h; series mostly up to 95 µM; also: % is scaled to controls: 0 for no effect and ±100 for the full control effect; nearly all actives have a fitted effect of over 55% in size
Summary of the method: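 ATP-based luminescent viability (CellTiter-Glo, 30 min RT) after 16 h compound treatment at 37 C of p53RE-bla HCT-116 cells, seeded at 4,000 cells/well and rested 5 h before dosing.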

Peroxisome proliferator-activated receptor alpha (Homo sapiens), sequence (Q07869 whole entry, looked up): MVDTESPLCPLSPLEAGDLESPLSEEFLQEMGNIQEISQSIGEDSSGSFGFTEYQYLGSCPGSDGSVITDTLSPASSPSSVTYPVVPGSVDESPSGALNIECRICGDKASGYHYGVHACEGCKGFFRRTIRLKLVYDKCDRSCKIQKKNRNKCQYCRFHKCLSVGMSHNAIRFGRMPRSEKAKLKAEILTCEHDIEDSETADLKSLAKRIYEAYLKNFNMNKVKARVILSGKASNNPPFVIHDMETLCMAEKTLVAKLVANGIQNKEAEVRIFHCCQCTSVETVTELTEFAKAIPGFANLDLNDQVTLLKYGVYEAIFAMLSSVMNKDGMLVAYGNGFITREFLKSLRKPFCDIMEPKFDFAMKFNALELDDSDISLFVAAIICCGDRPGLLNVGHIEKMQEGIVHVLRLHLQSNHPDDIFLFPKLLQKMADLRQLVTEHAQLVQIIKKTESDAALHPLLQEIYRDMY

O=[N+]([O-])c1cc(Cl)c(Cl)cc1Cl
inactive: Potency [1] > 92 µM | Potency [2] > 92 µM | Potency [3] > 92 µM | Potency [4] > 92 µM | Potency [5] | outcome [6] | outcome [7] | outcome [8] | Potency [9] | caspase-3 activation [10] -4.07% | outcome [11] | outcome [12] | Potency [13] | outcome [14] | outcome [15] | Potency [16] | Potency [17] | max response [18] -8.71% | max response [19] -7.17% | Potency [20]

[N-]=[N+]=[N-]
inactive: Potency [1] > 92 µM | Potency [2] > 92 µM | Potency [3] > 92 µM | Potency [4] > 92 µM | Potency [5] | outcome [6] | outcome [7] | outcome [8] | Potency [9] | caspase-3 activation [10] -2.5% | outcome [11] | outcome [12] | Potency [13] | outcome [14] | outcome [15] | Potency [16] | Potency [17] | max response [18] -3.11% | max response [19] -8.07% | Potency [20]

N#C/C(N)=C(/N)C#N
inactive: Potency [1] > 92 µM | Potency [2] > 92 µM | Potency [3] > 92 µM | Potency [4] > 92 µM | Potency [5] | outcome [6] | outcome [7] | outcome [8] | Potency [9] | caspase-3 activation [10] -2.4% | outcome [11] | outcome [12] | Potency [13] | outcome [14] | outcome [15] | Potency [16] | Potency [17] | max response [18] -0.162% | max response [19] -10.7% | Potency [20]

CCN(CC)N=O
inactive: Potency [1] > 92 µM | Potency [2] > 92 µM | Potency [3] > 92 µM | Potency [4] > 92 µM | Potency [5] | outcome [6] | outcome [7] | outcome [8] | Potency [9] | caspase-3 activation [10] 1.39% | outcome [11] | outcome [12] | Potency [13] | outcome [14] | outcome [15] | Potency [16] | Potency [17] | max response [18] 2.1% | max response [19] 2.46% | Potency [20]

O=NN1CCCCC1
inactive: Potency [1] > 92 µM | Potency [2] > 92 µM | Potency [3] > 92 µM | Potency [4] > 92 µM | Potency [5] | outcome [6] | outcome [7] | outcome [8] | Potency [9] | caspase-3 activation [10] -0.0969% | outcome [11] | outcome [12] | Potency [13] | outcome [14] | outcome [15] | Potency [16] | Potency [17] | max response [18] -3.04% | max response [19] -0.59% | Potency [20]
